Source: PubChem BioAssay AID1159580 (chemical genetic matrix, 2015)
Out of some 5,500 compounds screened, about 2,000 (36%) were called active. About 18% were inconclusive and are not listed. No stated cut-off is given here; in the data, active means normalized growth mostly below about 0.91 (no sharp cut-off); inconclusive means no clear call, values can overlap the other calls; inactive means mostly above about 0.92. Some of the results follow.

Test: chemical genetic growth profiling, strain panel (AID 1159580);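 further: tested at 20 µM; growth read once vehicle control cultures reached saturation at 30 °C; 1 = growth at the plate median or of vehicle wells; lower values mean less growth of the strain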
Conditions: S. cerevisiae deletion strains, growth OD

Measured: normalized growth

C/C(=N/NC(N)=S)c1ccc(Oc2c(Cl)cncc2Cl)cc1
inactive: locus YAR019C, strain CDC15, hits give low values 0.997 | locus YBL105C, strain PKC1, hits give low values 0.993 | locus YBR135W, strain CKS1, hits give low values 0.983 | locus YBR136W, strain MEC1, hits give low values 0.986 | locus YBR160W, strain CDC28, hits give low values 0.989 | locus YDL017W, strain CDC7, hits give low values 0.987 | locus YDL028C, strain MPS1, hits give low values 0.992 | locus YDL101C, strain DUN1, hits give low values 0.988 | locus YDL108W, strain KIN28, hits give low values 0.987 | locus YDL132W, strain cdc53, hits give low values 0.994 | locus YDL214C, strain PRR2, hits give low values 1.01 | locus YDR052C, strain DBF4, hits give low values 0.989 | locus YDR054C, strain cdc34, hits give low values 0.978 | locus YDR226W, strain ADK1, hits give low values 0.988 | locus YDR477W, strain SNF1, hits give low values 0.999 | locus YER123W, strain YCK3, hits give low values 0.989 | locus YER133W, strain GLC7, hits give low values 0.969 | locus YFL009W, strain cdc4, hits give low values 0.983 | locus YFL029C, strain CAK1, hits give low values 1 | locus YFR003C, strain YPI1, hits give low values 0.991 | locus YFR019W, strain FAB1, hits give low values 0.99 | locus YFR028C, strain CDC14, hits give low values 0.993 | locus YGR040W, strain KSS1, hits give low values 0.989 | locus YGR052W, strain FMP48, hits give low values 1.06 | locus YGR092W, strain DBF2, hits give low values 0.97 | locus YHR030C, strain SLT2, hits give low values 1.05 | locus YHR079C, strain IRE1, hits give low values 0.932 | locus YHR082C, strain KSP1, hits give low values 1.24 | locus YHR205W, strain SCH9, hits give low values 1.07 | locus YIL147C, strain SLN1, hits give low values 0.984 | locus YJL095W, strain BCK1, hits give low values 0.944 | locus YJL128C, strain PBS2, hits give low values 1.02 | locus YJL157C, strain FAR1, hits give low values 0.993 | locus YJR016C, strain ILV3, hits give low values 0.995 | locus YJR066W, strain TOR1 (second series), hits give low values 0.953 | locus YJR066W, strain TOR1, hits give low values 1.2 | locus YKL048C, strain ELM1, hits give low values 1.03 | locus YKL067W, strain YNK1, hits give low values 1.02 | locus YKL101W, strain HSL1, hits give low values 1.03 | locus YKL193C, strain SDS22, hits give low values 0.991 | locus YKL203C, strain TOR2, hits give low values 1.06 | locus YLR113W, strain HOG1, hits give low values 1.01 | locus YLR133W, strain CKI1, hits give low values 1.01 | locus YLR403W, strain SFP1, hits give low values 0.97 | locus YML070W, strain DAK1, hits give low values 1.01 | locus YMR001C, strain CDC5, hits give low values 0.989 | locus YMR205C, strain PFK2 (second series), hits give low values 1.03 | locus YMR277W, strain FCP1, hits give low values 0.997 | locus YNL006W, strain LST8, hits give low values 0.993 | locus YNL020C, strain ARK1, hits give low values 1.01 | locus YNL161W, strain CBK1, hits give low values 1 | locus YNL183C, strain NPR1, hits give low values 0.996 | locus YNL207W, strain RIO2, hits give low values 0.995 | locus YNL222W, strain SSU72, hits give low values 0.998 | locus YNL307C, strain MCK1 (second series), hits give low values 1 | locus YOL078W, strain AVO1, hits give low values 0.998 | locus YOL136C, strain PFK27, hits give low values 1.02 | locus YOR061W, strain CKA2, hits give low values 0.994 | locus YOR119C, strain RIO1, hits give low values 1.02 | locus YOR231W, strain MKK1, hits give low values 0.973 | locus YOR329C, strain SCD5, hits give low values 0.991 | locus YPL031C, strain PHO85, hits give low values 0.983 | locus YPL153C, strain RAD53, hits give low values 0.953 | locus YPL204W, strain HRR25, hits give low values 0.972 | locus YPL209C, strain IPL1, hits give low values 0.998 | locus YPL256C, strain CLN2, hits give low values 0.99 | locus YPR025C, strain CCL1, hits give low values 0.988 | locus YPR106W, strain ISR1, hits give low values 1 | locus YPR111W, strain DBF20, hits give low values 1.02 | strain NNK1, hits give low values 1.03 | strain TSCII, hits give low values 0.994
